# Where “and” joins values, the source holds several entries; their conditions need not be identical. Equal entries are not always repeated. Results filed as inconclusive are left out. For part of these data: Potency and affinity values are given separately. Calls of active or inactive are those of the source. Unless noted, how the calls were made is not given here.
# Tests used:
# [1] = polyglutamine-triggered caspase-3 activation inhibitors, cell-based (AID 1583); settings: polyglutamine-induced caspase-3 activation, cell assay; stronger effect = higher value;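 tested at 10 µM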
# [2] = suppressors of polyQ aggregation in yeast, 75Q-TubU reporter (AID 1593); settings: Yeast 75Q polyglutamine aggregation reporter
# [3] = rescue of polyQ-huntingtin neuronal dysfunction in worms, whole organism, C. elegans mechanosensory neurons, N-terminal huntingtin (AID 1599); settings: touch response, stronger effect = higher value
# [4] = inhibitors of mitochondrial cytochrome c release, biochemical, purified mitochondria (AID 1603); settings: stronger effect = lower value;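 further: mouse liver mitochondria challenged with calcium chloride; signal normalized to the plate average as 100%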
# [5] = inhibitors of polyQ protein aggregation (AID 1604); settings: polyglutamine-induced protein aggregation inhibition assay; stronger effect = higher value; tested at 2.5 µM
# [6] = enhancers of glutamate uptake in motor neurons, MN-1 cell line (AID 1612); settings: MN-1 motor neuron cells, stronger effect = higher value;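 further: tested at 1 µM final; 0% = mean of DMSO vehicle wells on each plate; positive means more glutamate uptake than control and negative means less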
# [7] = suppressors of polyglutamine aggregation in yeast, 75Q-TubH (AID 1616); settings: S. cerevisiae 75Q-TubH polyglutamine aggregation suppression; stronger effect = higher value
# [8] = hESC survival regulators, cell-based (AID 493140); settings: human embryonic stem cell survival screen; stronger effect = higher value;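 further: cells exposed to compounds for four days before counting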
# F380Y/beta1 = assay: modulators of BK channel variants, profiling panel, selectivity assay, cell-based, U2OS BacMam, thallium flux, beta subunits (AID 1259406;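 active means thallium flux through the channel raised or lowered by more than 3 SD from vehicle-only wells, actives on both sides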;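 further: initial slope of Thallos dye fluorescence rise after thallium is added; log ratio against the mean of 0.3% DMSO vehicle wells on the same plate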); settings: at 30 µM
# F380Y/beta4 = assay: as above; settings: at 30 µM
# R275C/beta4 = assay: as above; settings: at 30 µM
# R275C/Slo1WT/beta2 = assay: as above; settings: at 30 µM
# [9] = test system: Neuropilin-2 / VEGF-C interaction (human); assay: inhibitors of NRP2–VEGF-C binding, biochemical, microplate binding format, z-score (AID 743281); settings: microplate NRP2/VEGF-C binding assay; stronger effect = lower value
# [10] = growth inhibition of DIPG glioma cells, dose response, cell-based, JHH-DIPG-1, MIPE4.0, CellTiter-Glo, qHTS (AID 1347062; cut-off not given, nearly all actives have AC50 up to about 27 µM;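 on AC50: cells exposed to compound for two days before readout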); settings: JHH-DIPG-1 viability, CellTiter-Glo ATP luminescence
# [11] = test system: Aerobactin synthetase IucA (Klebsiella pneumoniae); assay: IucA aerobactin synthetase inhibitors, biochemical, Tocris library, absorbance (AID 1345561); settings: purified IucA enzyme assay, absorbance (OD) read-out; stronger effect = lower value;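 tested at 8 µM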;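 further: 100% = enzyme without compound and 0% = no enzyme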
# [12] = circadian clock period modulators, cell-based, LOPAC library, luminescence reporter (AID 2774); settings: circadian reporter cells, at 7 µM, actives lie on both sides;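 further: values are relative to mean of DMSO wells on each plate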
# [13] = test system: Hepatitis C virus NS3 helicase; assay: HCV NS3 helicase inhibitors, primary screen, biochemical, fluorescence polarization, LOPAC1280 library (AID 687035; in the data active means inhibition above about 37%); settings: Purified HCV NS3 helicase, Cy5-dT15 ssDNA binding fluorescence polarization; stronger effect = higher value; concentration not given here
# [14] = Cy5 fluorescence quenching or enhancement artefacts, artefact control for HCV NS3 helicase inhibitor project, biochemical, LOPAC1280 (AID 687037); settings: Cy5-DNA-NS3h complex fluorescence interference counterscreen
# [15] = modifiers of HSF1 nuclear foci, imaging, Selleck Cancer Library (AID 1347162; in the data active means plate-normalised HSF1 focus index below about 0.46); settings: human cells, at 10 µM; SSMD: measured here: HSF1 foci SSMD mean; cell count: measured here: cell number; plate-normalised HSF1 focus index: stronger effect = lower value
# [16] = phospholipid biosynthesis inhibitors in animal cells, primary screen, cell-based, LOPAC library, screen 4 (AID 1347384); settings: phospholipid biosynthesis inhibition screen, at 10 µM
smiles,measurement,setting,value
CC(=O)N=c1sc(S(N)(=O)=O)nn1C,inhibition,[1],0.15%
same,score,[2],0.84
same,rescue above control,[3],-0.14
same,cytochrome c release ratio,[4],0.55
same,inhibition of aggregation,[5],49.4%
same,glutamate uptake change,[6],-1.05%
same,aggregation suppression score,[7],1.33
same,survival,[8],5.08 (inactive)
same,log fold change Tl+ flux,F380Y/beta1,-0.0785 (inactive)
same,log fold change Tl+ flux,F380Y/beta4,0.0268 (inactive)
same,log fold change Tl+ flux,R275C/beta4,-0.0118 (inactive)
same,log fold change Tl+ flux,R275C/Slo1WT/beta2,-0.0121 (inactive)
C=CC1=C(C(=O)O)N2C(=O)[C@@H](NC(=O)/C(=N\O)c3csc(N)n3)[C@H]2SC1 (stereo in doubt),outcome,[9],inactive
same,outcome,[10],inactive
CCCCC(=O)O[C@H]1CC[C@H]2[C@@H]3CCc4cc(O)ccc4[C@H]3CC[C@]12C,log fold change Tl+ flux,F380Y/beta1,-0.0484 (inactive)
same,log fold change Tl+ flux,F380Y/beta4,0.00293 (inactive)
same,log fold change Tl+ flux,R275C/beta4,-0.0402 (inactive)
same,log fold change Tl+ flux,R275C/Slo1WT/beta2,0.00597 (inactive)
CCCc1nc(C(C)(C)O)c(C(=O)OCc2oc(=O)oc2C)n1Cc1ccc(-c2ccccc2-c2nn[nH]n2)cc1,outcome,[9],inactive
CC(=O)O[C@]1(C(C)=O)CC[C@H]2[C@@H]3C[C@H](C)C4=CC(=O)CC[C@]4(C)[C@H]3CC[C@@]21C,outcome,[10],inactive
same,log fold change Tl+ flux,F380Y/beta1,0.0192 (inactive)
same,log fold change Tl+ flux,F380Y/beta4,-0.000109 (inactive)
same,log fold change Tl+ flux,R275C/beta4,0.0252 (inactive)
same,log fold change Tl+ flux,R275C/Slo1WT/beta2,0.0102 (inactive)
CCC(=O)OCC(=O)[C@@]1(OC(=O)CC)[C@@H](C)C[C@H]2[C@@H]3CCC4=CC(=O)C=C[C@]4(C)[C@@]3(Cl)[C@@H](O)C[C@@]21C,log fold change Tl+ flux,F380Y/beta1,-0.203 (active)
same,log fold change Tl+ flux,F380Y/beta4,-0.237 (active)
same,log fold change Tl+ flux,R275C/beta4,0.0199 (inactive)
same,log fold change Tl+ flux,R275C/Slo1WT/beta2,-0.0376 (inactive)
C#C[C@]1(OC(C)=O)CC[C@H]2[C@@H]3CCC4=CC(=O)CC[C@@H]4[C@H]3CC[C@@]21C,log fold change Tl+ flux,F380Y/beta1,0.0384 (inactive)
same,log fold change Tl+ flux,F380Y/beta4,-0.176 (active)
same,log fold change Tl+ flux,R275C/beta4,-0.14 (active)
same,log fold change Tl+ flux,R275C/Slo1WT/beta2,-0.0421 (inactive)
O=c1cc(-c2ccccc2)oc2cc(O)c(O)c(O)c12,remaining activity,[11],119% (inactive)
CC/C(=C(\c1ccccc1)c1ccc(OCCN(C)C)cc1)c1ccccc1,inhibition,[1],22.9%
same,score,[2],-1.76
same,rescue above control,[3],2.54
same,cytochrome c release ratio,[4],2.67
same,inhibition of aggregation,[5],58.9%
same,glutamate uptake change,[6],-4.23%
same,aggregation suppression score,[7],-0.635
same,period change,[12],0.115 h (inactive)
same,survival,[8],6.5 (inactive)
same,inhibition,[13],-5% (inactive) and -2% (inactive)
same,fluorescence ratio (interference),[14],1 (inactive) and 0.9 (inactive)
same,remaining activity,[11],79.2% (inactive)
same,SSMD,[15],-8.19
same,cell count,[15],3320
same,plate-normalised HSF1 focus index,[15],0.591 (inactive)
same,outcome,[16],inactive
NCCc1cnc[nH]1,inhibition,[1],-28.4%
same,score,[2],1.16
same,rescue above control,[3],-5.3
same,cytochrome c release ratio,[4],0.91
same,inhibition of aggregation,[5],51.2%
same,glutamate uptake change,[6],-0.34%
same,aggregation suppression score,[7],1.08
same,period change,[12],0.14 h (inactive)
same,inhibition,[13],-3% (inactive)
same,fluorescence ratio (interference),[14],1 (inactive)
same,remaining activity,[11],107% (inactive)
same,outcome,[10],inactive
same,outcome,[16],inactive
CCCCCCCCCCCC1=C(O)C(=O)C=C(O)C1=O,remaining activity,[11],99.6% (inactive)
COc1cc(CNC(=O)CCCC/C=C/C(C)C)ccc1O,inhibition,[1],-19.2%
same,score,[2],0.57
same,rescue above control,[3],10.3
same,cytochrome c release ratio,[4],1.29
same,inhibition of aggregation,[5],71.9%
same,glutamate uptake change,[6],-9.59%
same,aggregation suppression score,[7],0.5
same,survival,[8],2.67 (inactive)
same,remaining activity,[11],122% (inactive)
same,outcome,[10],inactive
COc1c(C)c2c(c(O)c1C/C=C(\C)CCC(=O)O)C(=O)OC2,inhibition,[1],-14.6%
same,score,[2],0.55
same,rescue above control,[3],6.21
same,cytochrome c release ratio,[4],1.22
same,inhibition of aggregation,[5],35%
same,glutamate uptake change,[6],-2.33%
same,aggregation suppression score,[7],0.18
same,survival,[8],0.167 (inactive)
same,remaining activity,[11],113% (inactive)
same,SSMD,[15],-0.56
same,cell count,[15],7660
same,plate-normalised HSF1 focus index,[15],0.964 (inactive)
O=c1cc(-c2ccc(O)cc2)oc2cc(O)cc(O)c12,inhibition,[1],0.12%
same,score,[2],1.67
same,rescue above control,[3],2.14
same,cytochrome c release ratio,[4],3.46
same,inhibition of aggregation,[5],-7.84%
same,glutamate uptake change,[6],-6.97%
same,aggregation suppression score,[7],1.4
same,period change,[12],0.02 h (inactive)
same,survival,[8],17.8 (inactive)
same,inhibition,[13],-1% (inactive)
same,fluorescence ratio (interference),[14],1 (inactive)
same,remaining activity,[11],107% (inactive)
same,AC50,[10],2350 nM (active)
same,outcome,[16],inactive
O=C(O)c1cccnc1C(=O)O,inhibition,[1],-5.39%
same,score,[2],1.95
same,rescue above control,[3],5.37
same,cytochrome c release ratio,[4],1.17
same,inhibition of aggregation,[5],58.6%
same,glutamate uptake change,[6],-5.4%
same,aggregation suppression score,[7],1.12
same,period change,[12],-0.235 h (inactive)
same,inhibition,[13],-2% (inactive)
same,fluorescence ratio (interference),[14],1 (inactive)
same,remaining activity,[11],95.4% (inactive)
same,outcome,[16],inactive
CN1C[C@H](C(=O)N[C@]2(C)O[C@@]3(O)[C@@H]4CCCN4C(=O)[C@H](Cc4ccccc4)N3C2=O)C[C@@H]2c3cccc4[nH]cc(c34)C[C@H]21,inhibition,[1],-12.1%
same,score,[2],1.21
same,rescue above control,[3],4.53
same,cytochrome c release ratio,[4],1.48
same,inhibition of aggregation,[5],29.7%
same,glutamate uptake change,[6],15.4%
same,aggregation suppression score,[7],1.29
same,period change,[12],0.225 h (inactive)
same,survival,[8],19.1 (inactive)
same,inhibition,[13],-3% (inactive)
same,fluorescence ratio (interference),[14],1 (inactive)
same,remaining activity,[11],86.1% (inactive)
same,outcome,[16],inactive
CCCCOc1cc(CC2CNC(=O)N2)ccc1OC (centres undefined),period change,[12],0.115 h (inactive)
same,inhibition,[13],-2% (inactive)
same,fluorescence ratio (interference),[14],1 (inactive)
same,remaining activity,[11],104% (inactive)
same,outcome,[16],inactive

# Reference: PubChem BioAssay
